Source: PubChem BioAssay (NCATS)
Inconclusive results are not listed. The source made the active and inactive calls. Unless noted, calls come from the whole dose curve; as a rule, active = well fitted curve in the direction sought with a large enough effect; inconclusive = small, poorly fitted or top-dose-only effect, or another doubt; inactive = no such curve, though single readings can be large; an effect the other way counts as inactive or inconclusive.

Key:
[1] = AP1 Signaling Pathway (AID 357; active = well fitted curve in either direction with a large enough effect, not every such curve was filed as active;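 note: ME-180 reporter cells stimulated with EGF at its EC50 level; % is set by controls: 0 for no effect and ±100 for the full control effect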); settings: ME-180 AP-1-bla reporter, EGF-induced, beta-lactamase ratio, 5 h; at 38 µM (top of the series)
Method in brief: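 Modulation of EGF-driven AP-1 transcription was assessed with a beta-lactamase reporter in ME-180 cells. Compound and EC50 EGF were co-incubated 5 hours at 37 °C before 2.5-hour CCF4 loading at room temperature and dual-emission reading.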

[2] = biological target: Cytochrome P450 1A2 (Homo sapiens) (UniProt P05177); assay: p450-cyp1a2 (AID 410; calls by dose curve;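 note: -100% = full effect of reference inhibitor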)
Method in brief: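 20nM CYP1A2, 100uM Luciferin-ME (=Km), 100mM KPO4; cpd 10 min RT; +NADPH regen, 60 min RT; stop/detect 20 min; luminescence. Normalized to furafylline 57 uM = full inhibition.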

[3] = NFAT Signaling Pathway (AID 444; active = well fitted curve in either direction with a large enough effect, not every such curve was filed as active;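 note: carbachol stimulus at about its EC50 of 1 µM final; % is set by controls: 0 for no effect and ±100 for the full control effect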); settings: Jurkat NFAT-bla M1, carbachol, beta-lactamase ratio, 5 h; at 38 µM (top of the series)
Method in brief: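 Read-out: CCF4 FRET ratio (460 nm/530 nm) after 1 h RT dye loading, used for %activity and AC50 from titration series. Cells: Jurkat NFAT-β-lactamase/M1 line, treated with compound plus 1 uM carbachol for 5 h, 37 °C.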

[4] = Stat Signaling Pathway (AID 446; active = well fitted curve in either direction with a large enough effect, not every such curve was filed as active;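 note: ME-180 cervical cancer cells given 40 pM IL-6 alongside compound; SIE-controlled beta-lactamase reporter measured as 460/530 nm FRET emission ratio; % is set by controls: 0 for no effect and ±100 for the full control effect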); settings: ME-180 (cervical carcinoma) SIE beta-lactamase reporter, IL-6 stimulated, 5 h; at 38 µM (top of the series)
Method in brief: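 FRET read-out (405 nm excitation, 460/530 nm emission) of a beta-lactamase reporter under a STAT-inducible element in ME-180 cervical carcinoma cells. Cells with compound receive 40 pM IL-6 for 5 h. Values are normalised to AC90 stimulation and AC90 JAK-inhibitor controls.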

[5] = biological target: Glucocorticoid receptor (Homo sapiens) (UniProt P04150); assay: GR-GFP Redistribution (AID 450;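 active = compounds whose dose series gives a full or clear partial fitted curve of increased nuclear translocation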; note: potency is the fitted concentration of half-maximal effect); settings: U2OS GR-GFP nuclear translocation, laser cytometry, 2 h
[6] = biological target: Glucocorticoid receptor (Homo sapiens) (UniProt P04150); assay: GR-EFC Redistribution (AID 451; calls by dose curve; note: potency is the fitted concentration of half-maximal effect); settings: CHO-K1 GR-EFC translocation, beta-gal luminescence, 2 h
Method in brief: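 Translocation of GR-ED fusion to nuclear EA restores b-gal, read by luminescence after 1 h room-temperature detection. Engineered CHO-K1 biosensor cells, 1,000/well, exposed 2 h at 37 C to titrations up to 46 uM final.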

[7] = biological target: Mitogen-activated protein kinase 10 (Mus musculus) (UniProt Q61831); assay: JNK3 AlphaScreen Assay (AID 530; active = well fitted curve in either direction with a large enough effect, not every such curve was filed as active;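 note: kinase came from lysate of stimulated human HepG2 cells; signal reports phosphorylation of biotinylated GST-cJun 1-79 at Ser73 with 10 µM ATP; % is set by controls: 0 for no effect and ±100 for the full control effect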)
Method in brief: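 Kinase buffer: 20 mM Tris-HCl pH 7.6, 10 mM MgCl2, 1 mM DTT, 0.1 mM Na3VO4, 0.01% Tween-20; ATP 10 uM. Substrate biotin-GST-cJun(1-79), enzyme from activated HepG2 lysates. Detection by Ser73 phospho-antibody AlphaScreen.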

[8] = biological target: 3',5'-cyclic-AMP phosphodiesterase 4B (Homo sapiens) (UniProt Q07343); assay: qHTS Assay for Inhibitors of PDE-IV (AID 607; active = well fitted activation curve with a large enough effect in the main read-out, with a control signal flat, not every such curve was filed as active; note: % of control where 0% means no effect)
Method in brief: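 Cell-based read-out of cAMP via a modified cyclic nucleotide-gated channel and membrane potential dye (535/590 nm) in HEK293 cells expressing PDE4 endogenously. Compounds tested up to 22.9 uM final; 100 uM RO 20-1724 reference.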

[9] = biological target: Guanine nucleotide-binding protein G(i) subunit alpha-1 (Homo sapiens) (UniProt P63096); assay: qHTS Assay for Inhibitors of RGS12 GoLoco Motif Activity (Green Fluorophore) (AID 879);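 note: 0% = labeled peptide with Gαi1 and full inhibition = labeled peptide alone without protein; negative values mean loss of peptide binding seen as reduced polarization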
Method in brief: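 A drop in FITC polarization marked displacement of the FITC-tagged RGS12 GoLoco peptide (10 nM) from Gαi1 (50 nM). Compounds were incubated 10 min at room temperature in Tris pH 7.5 buffer containing 150 mM NaCl, 0.1 mM GDP and 0.05% NP40; unlabeled peptide titration served as control.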

[10] = biological target: Cytochrome P450 3A4 (Homo sapiens) (UniProt P08684); assay: qHTS Assay for Activators of Cytochrome P450 3A4 (AID 885); note: nearly all actives have a fitted effect of over 65% in size
Method in brief: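 Luminescent readout of luciferin formed from 25 uM Luciferin-PPXE (KM level) by 20 nM CYP3A4 in 200 mM KPO4, with 60 min NADPH-driven reaction at room temperature after 10 min compound exposure. Ketoconazole (57 uM) defined 100% inhibition.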

[11] = qHTS Assay for Identification of Small Molecule Agonists for Thrombopoietin (TPO) Signaling Pathway (AID 917); note: % is set by controls: 0 for no effect and ±100 for the full control effect
Method in brief: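 Quantitative HTS for pathway activators: compounds were pin-transferred onto IL-3-starved Ba/F3 cells expressing human TPO receptor, TPO was added at its EC50 (26 pM final), and after 24 hrs at 37 C reporter luciferase was measured.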

[12] = biological target: Pyruvate kinase (Leishmania mexicana) (UniProt Q27686); assay: qHTS Validation Assay for Inhibitors of Leishmania Mexicana Pyruvate Kinase (AID 945);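 note: 0% = DMSO only neutral control wells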
Method in brief: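 qHTS eight-point titrations against 0.2 nM LmPYK (E451W) in imidazole buffer pH 7.2 with 0.5 mM PEP, 0.1 mM ADP; 1 h, room temperature. Readout: PKLight luminescence, normalized to neutral DMSO wells.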

[13] = biological target: Pyruvate kinase PKM (Homo sapiens) (UniProt P14618); assay: qHTS Assay for Activators of Human Muscle Pyruvate Kinase (AID 954; active = well fitted curve in the direction sought with a large enough effect, not every such curve was filed as active;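 note: 0% = uninhibited enzyme and -100% = no enzyme or full thiadiazolimine inhibition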)
Method in brief: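 ATP production by PKM2 detected via luciferase luminescence after 1 h room-temperature reaction (0.1 nM enzyme, PEP at Km 0.5 mM, ADP 0.1 mM, pH 7.2 imidazole buffer). Inhibition scaled to no-enzyme control; activation referenced to 0.3 nM enzyme wells.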

[14] = biological target: Alpha-galactosidase A (Homo sapiens) (UniProt P06280); assay: Counterscreen for Glucocerebrosidase Inhibitors: qHTS Assay for Human alpha-Galactosidase at pH 4.5 (AID 992); note: 0% is about no effect
Method in brief: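 Fluorogenic 1536-well qHTS at pH 4.5 (citrate, Tween-20): 2 nM enzyme, 80 uM 4-MU-alpha-galactoside, 20 min room temperature, NaOH/glycine stop. Titration 0.7 nM to 77 uM, data normalized to no-enzyme and full-activity controls, Hill-fitted AC50.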

[15] = biological target: alpha-glucosidase (Oryza sativa, rice) (UniProt Q653V4); assay: Counterscreen for Glucocerebrosidase Inhibitors: qHTS Assay for Rice alpha-Glucosidase at pH 5.0 (AID 997);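 note: 0% = full activity with enzyme and -100% = basal without enzyme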
Method in brief: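 Endpoint fluorogenic assay at pH 5.0: compounds (0.7 nM to 77 uM) titrated against 4 nM rice enzyme and 400 uM 4-MU-alpha-glucoside for 20 min at room temperature; NaOH/glycine stop, read ex 365/em 440 nm, Hill-fitted AC50.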

[16] = Validation of Assay for Modulators of Lamin A Splicing (AID 1459; active = well fitted curve in the direction sought with a large enough effect in the signal ratio; the % refers to the signal ratio;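 note: cells exposed to compound for two days before reading; 0% is about no effect; ratio rise marks activators and ratio drop marks inhibitors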)
Method in brief: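 Splicing correction is reported by an EGFP-containing lamin A minigene in stably transfected S3 HeLa cells, while DsRed2 controls for viability and nonspecific signal. Cells are exposed to compounds for 48 hrs before the GFP over RFP ratio is taken.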

[17] = qHTS Assay for Lipid Storage Modulators (AID 1519; calls by dose curve); settings: Drosophila S3 cells, BODIPY lipid droplet/cell ratio, laser cytometry, cells loaded with oleic acid
Method in brief: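 Cells seeded at 5,000 per well were treated with compounds over a concentration series and loaded with oleic acid (400 uM, as added). Lipid droplet fluorescence (488 nm excitation, 500-530 nm channel) was read by laser-scanning cytometry and normalized to 20 uM Triacsin C.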

[18] = biological target: DNA repair nuclease/redox regulator APEX1 (Homo sapiens) (UniProt P27695); assay: qHTS Validation Assay for Inhibitors of the Human Apurinic/apyrimidinic Endonuclease 1 (APE1) (AID 1705)
Method in brief: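 Endonuclease activity of human APE1 is followed as dequenching when the enzyme incises a tetrahydrofuran abasic site in a short duplex labelled 5'-TAMRA/3'-BHQ-2 (50 nM final), after 15 min enzyme–compound preincubation at room temperature.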

Glucocorticoid receptor (Homo sapiens), sequence (P04150 whole entry, looked up, the tested form may be a part): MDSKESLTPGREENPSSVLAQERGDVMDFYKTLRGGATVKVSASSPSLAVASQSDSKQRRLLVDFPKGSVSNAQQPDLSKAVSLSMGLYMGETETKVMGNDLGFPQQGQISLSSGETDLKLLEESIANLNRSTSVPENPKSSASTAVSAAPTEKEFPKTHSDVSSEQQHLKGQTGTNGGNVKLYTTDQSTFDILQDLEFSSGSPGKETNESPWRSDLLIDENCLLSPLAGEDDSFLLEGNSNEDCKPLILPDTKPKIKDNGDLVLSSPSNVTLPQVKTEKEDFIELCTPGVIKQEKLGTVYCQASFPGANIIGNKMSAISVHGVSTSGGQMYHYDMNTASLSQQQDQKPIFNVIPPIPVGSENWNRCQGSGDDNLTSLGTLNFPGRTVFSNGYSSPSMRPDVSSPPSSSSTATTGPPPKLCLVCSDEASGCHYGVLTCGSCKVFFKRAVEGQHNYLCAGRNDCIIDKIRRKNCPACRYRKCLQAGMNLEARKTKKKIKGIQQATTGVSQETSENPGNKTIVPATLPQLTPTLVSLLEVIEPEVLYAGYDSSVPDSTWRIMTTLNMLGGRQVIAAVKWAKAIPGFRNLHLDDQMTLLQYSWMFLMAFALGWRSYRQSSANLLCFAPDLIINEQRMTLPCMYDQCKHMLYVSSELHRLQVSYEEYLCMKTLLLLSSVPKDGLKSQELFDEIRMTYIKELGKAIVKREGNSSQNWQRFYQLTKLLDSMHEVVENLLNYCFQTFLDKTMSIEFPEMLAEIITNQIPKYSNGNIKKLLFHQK
Cytochrome P450 1A2 (Homo sapiens), sequence (P05177 whole entry, looked up): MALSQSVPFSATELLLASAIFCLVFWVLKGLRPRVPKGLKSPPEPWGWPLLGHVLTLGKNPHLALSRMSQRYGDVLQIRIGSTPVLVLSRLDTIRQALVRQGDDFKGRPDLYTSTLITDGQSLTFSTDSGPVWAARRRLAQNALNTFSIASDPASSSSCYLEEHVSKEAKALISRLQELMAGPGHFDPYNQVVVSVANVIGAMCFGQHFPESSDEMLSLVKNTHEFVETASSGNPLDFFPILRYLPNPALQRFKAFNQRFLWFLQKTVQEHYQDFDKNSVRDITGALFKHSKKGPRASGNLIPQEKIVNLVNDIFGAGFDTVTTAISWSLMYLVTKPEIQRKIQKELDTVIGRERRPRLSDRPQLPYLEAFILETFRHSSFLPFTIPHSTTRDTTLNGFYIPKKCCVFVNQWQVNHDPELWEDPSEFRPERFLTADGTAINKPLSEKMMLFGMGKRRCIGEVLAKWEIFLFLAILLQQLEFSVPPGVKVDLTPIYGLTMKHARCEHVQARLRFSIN
Alpha-galactosidase A (Homo sapiens), sequence (P06280 whole entry, looked up): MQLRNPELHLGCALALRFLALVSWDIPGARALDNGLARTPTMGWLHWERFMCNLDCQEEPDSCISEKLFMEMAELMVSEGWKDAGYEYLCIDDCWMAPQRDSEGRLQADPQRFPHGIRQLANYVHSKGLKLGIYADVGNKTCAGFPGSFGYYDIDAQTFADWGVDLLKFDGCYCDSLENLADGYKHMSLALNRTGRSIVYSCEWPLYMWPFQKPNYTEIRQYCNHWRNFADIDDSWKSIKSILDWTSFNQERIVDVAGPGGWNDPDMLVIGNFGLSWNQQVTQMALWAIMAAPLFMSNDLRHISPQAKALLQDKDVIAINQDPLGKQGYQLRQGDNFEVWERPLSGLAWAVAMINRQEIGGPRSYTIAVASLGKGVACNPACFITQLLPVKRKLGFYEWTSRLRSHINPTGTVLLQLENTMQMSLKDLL
DNA repair nuclease/redox regulator APEX1 (Homo sapiens), sequence (P27695 whole entry, looked up): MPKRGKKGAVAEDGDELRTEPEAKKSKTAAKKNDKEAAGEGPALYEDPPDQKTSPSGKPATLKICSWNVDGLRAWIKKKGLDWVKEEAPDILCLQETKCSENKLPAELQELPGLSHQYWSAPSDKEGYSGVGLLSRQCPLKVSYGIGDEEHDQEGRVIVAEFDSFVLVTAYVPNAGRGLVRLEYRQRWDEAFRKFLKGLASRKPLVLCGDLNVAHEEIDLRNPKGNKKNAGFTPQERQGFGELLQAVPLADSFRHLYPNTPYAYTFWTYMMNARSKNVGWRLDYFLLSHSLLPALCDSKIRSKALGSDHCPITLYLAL
Cytochrome P450 3A4 (Homo sapiens), sequence (P08684 whole entry, looked up): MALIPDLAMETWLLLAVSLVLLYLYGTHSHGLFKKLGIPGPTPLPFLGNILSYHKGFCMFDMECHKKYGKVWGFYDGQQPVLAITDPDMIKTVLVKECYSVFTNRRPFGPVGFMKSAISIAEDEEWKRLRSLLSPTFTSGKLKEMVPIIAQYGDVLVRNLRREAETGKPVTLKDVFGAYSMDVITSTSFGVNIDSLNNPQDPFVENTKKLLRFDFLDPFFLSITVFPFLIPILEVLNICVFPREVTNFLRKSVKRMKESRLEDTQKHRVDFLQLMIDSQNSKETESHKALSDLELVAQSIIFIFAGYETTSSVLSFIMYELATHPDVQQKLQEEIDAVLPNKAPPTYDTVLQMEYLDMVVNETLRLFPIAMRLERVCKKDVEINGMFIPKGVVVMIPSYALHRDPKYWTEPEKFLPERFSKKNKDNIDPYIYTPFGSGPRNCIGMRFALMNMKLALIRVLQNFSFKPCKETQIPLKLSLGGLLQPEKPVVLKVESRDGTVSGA
3',5'-cyclic-AMP phosphodiesterase 4B (Homo sapiens), sequence (Q07343 whole entry, looked up): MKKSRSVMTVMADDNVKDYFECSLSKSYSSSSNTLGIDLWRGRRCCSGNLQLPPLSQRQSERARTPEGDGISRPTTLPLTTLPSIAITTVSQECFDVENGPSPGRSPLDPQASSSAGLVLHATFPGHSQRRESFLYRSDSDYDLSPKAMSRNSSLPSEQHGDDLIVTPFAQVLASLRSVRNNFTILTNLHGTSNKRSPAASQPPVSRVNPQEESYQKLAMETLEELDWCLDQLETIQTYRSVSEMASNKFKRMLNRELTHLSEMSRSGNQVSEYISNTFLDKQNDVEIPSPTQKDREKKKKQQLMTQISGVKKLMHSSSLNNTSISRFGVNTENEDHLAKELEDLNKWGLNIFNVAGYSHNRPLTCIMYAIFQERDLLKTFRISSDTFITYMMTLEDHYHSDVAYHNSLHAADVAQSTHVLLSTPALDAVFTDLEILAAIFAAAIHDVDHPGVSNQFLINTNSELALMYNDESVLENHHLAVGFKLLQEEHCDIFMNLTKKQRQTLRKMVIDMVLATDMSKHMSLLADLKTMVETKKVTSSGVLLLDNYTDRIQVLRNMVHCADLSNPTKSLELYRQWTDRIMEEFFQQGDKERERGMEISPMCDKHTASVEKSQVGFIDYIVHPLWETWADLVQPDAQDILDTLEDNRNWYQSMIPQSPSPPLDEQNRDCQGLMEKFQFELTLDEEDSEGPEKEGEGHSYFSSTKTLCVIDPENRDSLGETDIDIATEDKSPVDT
Pyruvate kinase PKM (Homo sapiens), sequence (P14618 whole entry, looked up): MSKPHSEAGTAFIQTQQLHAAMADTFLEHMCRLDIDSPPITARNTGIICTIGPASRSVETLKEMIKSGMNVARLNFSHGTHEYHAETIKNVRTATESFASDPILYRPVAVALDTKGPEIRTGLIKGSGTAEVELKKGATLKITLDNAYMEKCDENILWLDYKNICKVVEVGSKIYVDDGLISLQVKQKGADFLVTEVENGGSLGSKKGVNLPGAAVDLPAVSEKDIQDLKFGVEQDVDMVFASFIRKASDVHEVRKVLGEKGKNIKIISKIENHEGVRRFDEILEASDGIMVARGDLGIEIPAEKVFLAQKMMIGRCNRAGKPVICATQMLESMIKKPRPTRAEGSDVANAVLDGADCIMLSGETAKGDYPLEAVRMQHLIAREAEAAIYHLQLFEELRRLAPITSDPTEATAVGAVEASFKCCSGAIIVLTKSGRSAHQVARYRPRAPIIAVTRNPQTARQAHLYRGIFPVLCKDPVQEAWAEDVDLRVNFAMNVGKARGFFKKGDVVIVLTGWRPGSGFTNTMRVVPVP
Pyruvate kinase (Leishmania mexicana), sequence (Q27686 2-499 E452W): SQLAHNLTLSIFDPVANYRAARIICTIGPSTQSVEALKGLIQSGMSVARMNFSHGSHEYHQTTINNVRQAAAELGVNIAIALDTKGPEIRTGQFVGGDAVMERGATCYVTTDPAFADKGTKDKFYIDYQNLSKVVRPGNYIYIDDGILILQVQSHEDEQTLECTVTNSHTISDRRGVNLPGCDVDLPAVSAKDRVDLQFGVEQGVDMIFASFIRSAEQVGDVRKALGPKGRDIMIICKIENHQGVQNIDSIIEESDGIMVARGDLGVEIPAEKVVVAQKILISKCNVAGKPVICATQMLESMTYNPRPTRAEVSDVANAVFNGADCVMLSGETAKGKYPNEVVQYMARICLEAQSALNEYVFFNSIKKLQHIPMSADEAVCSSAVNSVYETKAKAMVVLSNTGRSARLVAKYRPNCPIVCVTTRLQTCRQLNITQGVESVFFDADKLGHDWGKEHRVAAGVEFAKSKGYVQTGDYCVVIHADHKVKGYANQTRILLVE
Guanine nucleotide-binding protein G(i) subunit alpha-1 (Homo sapiens), sequence (P63096 whole entry, looked up): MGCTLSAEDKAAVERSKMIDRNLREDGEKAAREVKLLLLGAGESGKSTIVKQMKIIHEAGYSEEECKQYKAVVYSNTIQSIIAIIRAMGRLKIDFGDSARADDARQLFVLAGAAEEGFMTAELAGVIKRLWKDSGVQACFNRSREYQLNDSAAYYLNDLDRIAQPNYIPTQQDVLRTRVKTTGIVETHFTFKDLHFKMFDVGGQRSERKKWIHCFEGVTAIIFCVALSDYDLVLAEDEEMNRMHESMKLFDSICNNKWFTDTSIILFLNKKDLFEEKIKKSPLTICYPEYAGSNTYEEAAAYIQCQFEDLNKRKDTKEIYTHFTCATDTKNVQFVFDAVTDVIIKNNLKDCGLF

CC(N)=NCc1cccc(CN)c1
inactive: activity change, negative = inhibition [1] -2.56% | Potency [2] | activity change, negative = inhibition [3] -2.12% | activity, negative = inhibition [4] 3.99% | Potency [5] > 46 µM | Potency [6] > 46 µM | Potency [7] | Potency [8] | outcome [9] | Potency [10] | Potency [11] | Potency [12] | outcome [13] | outcome [14] | outcome [15] | outcome [16] | activity change, negative = inhibition ([17]; at 57.5 µM (top of the series)) 0.387% | Potency [18]
-16.1%: max response ([17]; measured here: cell count channel max response)
-15%: max response ([17]; measured here: lipid channel max response)
